Laboratory results as given in PubChem BioAssay AID1252 (The Scripps Research Institute Molecular Screening Center, 2008).
Some of the results follow. Calls of active or inactive are those of the source.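 The calls were made as follows: active = over 50% activation at some tested dose; inactive = under 50% activation at every tested dose.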

Assay: Hsp70 transcriptional activators, dose response, cell-based, HeLa, Hsp70 promoter luciferase, luminescence, triplicate (AID 1252)

SMILES	outcome
COc1ccc(NC(=O)/C(Cl)=C(/Cl)S(=O)Cc2ccc(C)cc2)cn1 (centres undefined)	inactive
COCCn1c(C)cc(C(=O)CSc2nc3ccccc3c(=O)n2C(C)COC)c1C (centres undefined)	inactive
COc1ccc(CS(=O)/C(Cl)=C(/Cl)C(=O)Nc2ccc(OC)nc2)cc1 (centres undefined)	inactive
O=C(/C=C/Sc1ncn[nH]1)c1ccc(Cl)cc1	inactive
